Measured values from paper PMC7862700, “An all-to-all approach to the identification of sequence-specific readers for epigenetic DNA modifications on cytosine”.

Legend:
Assay in all cases: DAPPL (digital affinity profiling via proximity ligation, sequencing); 10 mM Tris-HCl pH 7.5, 50 mM NaCl, 1 mM DTT, 4% glycerol, room temperature, 30 min; GST-TFs on glutathione beads, 16-mer random dsDNA library, 0.1% formaldehyde crosslink after washing; high values mean tight binding
FLI1 = target: T1, FLI1 (Homo sapiens, UniProt Q01543 1-452); details: protein: recombinant; tags: N-terminal GST; dsDNA, one strand shown
T1 sequence: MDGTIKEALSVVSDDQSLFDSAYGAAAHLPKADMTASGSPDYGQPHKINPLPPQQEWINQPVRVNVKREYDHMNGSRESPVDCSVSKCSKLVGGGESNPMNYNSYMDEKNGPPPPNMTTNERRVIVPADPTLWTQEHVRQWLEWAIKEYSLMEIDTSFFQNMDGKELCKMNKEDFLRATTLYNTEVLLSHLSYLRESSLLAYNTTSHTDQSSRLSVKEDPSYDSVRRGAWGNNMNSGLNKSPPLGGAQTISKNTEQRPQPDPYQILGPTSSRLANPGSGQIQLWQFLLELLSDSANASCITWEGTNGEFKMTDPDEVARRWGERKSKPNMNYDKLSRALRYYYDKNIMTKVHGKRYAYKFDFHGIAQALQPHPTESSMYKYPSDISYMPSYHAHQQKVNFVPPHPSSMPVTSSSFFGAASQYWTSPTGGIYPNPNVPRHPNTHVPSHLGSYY
Summary of the method: (§1)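 Human transcription factors fused to GST were expressed in yeast, captured on glutathione beads, given DNA barcodes and pooled with a GST-only negative control. Pools were incubated with 200 nmole of a 16-mer random double-stranded DNA library in Tris/NaCl/DTT/glycerol buffer at room temperature for 30 min. They were then washed, crosslinked with 0.1% formaldehyde, proximity-ligated (BsaI/T4 ligase, 1 h, 37 °C), PCR-amplified and sequenced on an Illumina NextSeq500. Binding signal is each 6-mer's read frequency for a factor divided by its frequency for the GST control.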

ELK1 = target: T2, ELK1 (Homo sapiens, UniProt P19419 1-428); details: protein: recombinant; tags: N-terminal GST; dsDNA, one strand shown
T2 sequence: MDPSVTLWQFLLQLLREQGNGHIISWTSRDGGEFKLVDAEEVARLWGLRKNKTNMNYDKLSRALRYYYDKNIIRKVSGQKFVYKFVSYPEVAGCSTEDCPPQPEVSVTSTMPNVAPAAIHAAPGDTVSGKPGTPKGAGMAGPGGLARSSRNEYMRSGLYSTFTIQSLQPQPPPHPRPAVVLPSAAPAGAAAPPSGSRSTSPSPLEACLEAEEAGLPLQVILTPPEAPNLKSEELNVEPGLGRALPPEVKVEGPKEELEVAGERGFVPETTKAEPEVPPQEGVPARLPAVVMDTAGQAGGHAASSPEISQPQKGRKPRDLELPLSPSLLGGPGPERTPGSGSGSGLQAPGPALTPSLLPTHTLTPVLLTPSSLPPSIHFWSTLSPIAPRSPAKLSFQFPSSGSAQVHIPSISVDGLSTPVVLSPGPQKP
Summary of the method: as §1

GABPA = target: T3, GABPA (Homo sapiens, UniProt Q06546 1-454); details: protein: recombinant; tags: N-terminal GST; dsDNA, one strand shown
T3 sequence: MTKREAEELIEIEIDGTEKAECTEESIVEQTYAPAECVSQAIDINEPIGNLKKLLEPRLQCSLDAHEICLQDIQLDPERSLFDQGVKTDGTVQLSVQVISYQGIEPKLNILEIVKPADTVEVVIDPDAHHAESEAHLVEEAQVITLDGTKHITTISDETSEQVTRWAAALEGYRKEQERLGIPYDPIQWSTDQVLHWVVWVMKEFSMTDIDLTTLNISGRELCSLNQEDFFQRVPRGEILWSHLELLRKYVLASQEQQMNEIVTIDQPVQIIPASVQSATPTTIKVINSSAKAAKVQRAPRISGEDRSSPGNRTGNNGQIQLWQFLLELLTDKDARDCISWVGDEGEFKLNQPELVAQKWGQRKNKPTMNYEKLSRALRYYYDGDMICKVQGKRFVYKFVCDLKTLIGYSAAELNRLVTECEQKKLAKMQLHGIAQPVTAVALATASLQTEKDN
Summary of the method: as §1

ERG = target: T4, ERG (Homo sapiens, UniProt P11308 1-479); details: protein: recombinant; tags: N-terminal GST; dsDNA, one strand shown
T4 sequence: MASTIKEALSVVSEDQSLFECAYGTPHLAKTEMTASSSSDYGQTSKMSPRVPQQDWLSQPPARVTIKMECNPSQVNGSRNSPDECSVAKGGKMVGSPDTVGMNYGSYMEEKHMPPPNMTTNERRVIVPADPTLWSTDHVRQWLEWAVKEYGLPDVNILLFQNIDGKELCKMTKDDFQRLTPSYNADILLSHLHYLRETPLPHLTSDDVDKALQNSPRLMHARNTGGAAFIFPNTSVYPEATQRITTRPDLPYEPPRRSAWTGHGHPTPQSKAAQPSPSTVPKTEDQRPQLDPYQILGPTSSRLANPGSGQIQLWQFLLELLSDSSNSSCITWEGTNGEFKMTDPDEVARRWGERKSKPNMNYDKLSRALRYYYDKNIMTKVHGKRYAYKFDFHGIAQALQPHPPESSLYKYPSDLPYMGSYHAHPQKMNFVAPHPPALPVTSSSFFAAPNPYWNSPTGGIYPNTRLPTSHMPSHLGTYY
Summary of the method: as §1

ELF1 = ELF1 (Homo sapiens, UniProt P32519 1-619); details: protein: recombinant; tags: N-terminal GST; dsDNA, one strand shown
Summary of the method: as §1

EHF = target: T5, EHF (Homo sapiens, UniProt Q9NZC4 1-300); details: protein: recombinant; tags: N-terminal GST; dsDNA, one strand shown
T5 sequence: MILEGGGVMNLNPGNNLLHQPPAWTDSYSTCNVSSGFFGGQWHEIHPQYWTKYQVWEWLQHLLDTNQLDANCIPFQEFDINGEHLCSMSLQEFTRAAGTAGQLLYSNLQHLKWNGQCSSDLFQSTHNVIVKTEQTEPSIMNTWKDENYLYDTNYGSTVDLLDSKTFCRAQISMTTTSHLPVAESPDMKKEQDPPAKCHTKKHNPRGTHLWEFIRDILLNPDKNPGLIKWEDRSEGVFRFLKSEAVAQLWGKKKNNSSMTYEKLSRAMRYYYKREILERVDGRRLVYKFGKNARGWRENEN
Summary of the method: as §1

SPI1 = SPI1 (Homo sapiens, UniProt P17947 1-270); details: protein: recombinant; tags: N-terminal GST; dsDNA, one strand shown
Summary of the method: as §1

SPIB = SPIB (Homo sapiens, UniProt Q01892 1-262); details: protein: recombinant; tags: N-terminal GST; dsDNA, one strand shown
Summary of the method: as §1

ELK3 = target: T6, ELK3 (Homo sapiens, UniProt P41970 1-407); details: protein: recombinant; tags: N-terminal GST; dsDNA, one strand shown
T6 sequence: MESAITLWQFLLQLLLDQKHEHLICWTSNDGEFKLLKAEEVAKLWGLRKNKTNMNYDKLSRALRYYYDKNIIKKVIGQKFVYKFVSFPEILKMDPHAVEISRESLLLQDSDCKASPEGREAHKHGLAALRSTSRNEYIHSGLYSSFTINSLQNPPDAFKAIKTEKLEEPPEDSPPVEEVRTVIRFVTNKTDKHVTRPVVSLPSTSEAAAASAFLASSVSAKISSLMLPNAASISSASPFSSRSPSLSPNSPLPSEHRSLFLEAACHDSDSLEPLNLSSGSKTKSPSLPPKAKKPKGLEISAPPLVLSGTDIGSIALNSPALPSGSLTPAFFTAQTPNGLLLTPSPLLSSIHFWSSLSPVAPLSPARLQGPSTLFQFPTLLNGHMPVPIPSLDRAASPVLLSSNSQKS
Summary of the method: as §1

FEV = target: T7, FEV (Homo sapiens, UniProt Q99581 1-238); details: protein: recombinant; tags: N-terminal GST; dsDNA, one strand shown
T7 sequence: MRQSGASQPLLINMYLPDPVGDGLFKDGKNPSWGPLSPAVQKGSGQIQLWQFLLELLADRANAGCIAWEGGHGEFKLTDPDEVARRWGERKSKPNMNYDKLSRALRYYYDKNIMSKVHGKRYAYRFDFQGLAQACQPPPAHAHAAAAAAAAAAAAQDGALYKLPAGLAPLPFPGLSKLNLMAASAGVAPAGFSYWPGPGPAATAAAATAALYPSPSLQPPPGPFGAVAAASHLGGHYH
Summary of the method: as §1

ETV5 = ETV5 (Homo sapiens, UniProt P41161 1-510); details: protein: recombinant; tags: N-terminal GST; dsDNA, one strand shown
Summary of the method: as §1

HSF1 = HSF1 (Homo sapiens, UniProt Q00613 1-529); details: protein: recombinant; tags: N-terminal GST; chain copies: 3; dsDNA, one strand shown
Summary of the method: as §1

SPIC = target: T8, SPIC (Homo sapiens, UniProt Q8N5J4 1-248); details: protein: recombinant; tags: N-terminal GST; dsDNA, one strand shown
T8 sequence: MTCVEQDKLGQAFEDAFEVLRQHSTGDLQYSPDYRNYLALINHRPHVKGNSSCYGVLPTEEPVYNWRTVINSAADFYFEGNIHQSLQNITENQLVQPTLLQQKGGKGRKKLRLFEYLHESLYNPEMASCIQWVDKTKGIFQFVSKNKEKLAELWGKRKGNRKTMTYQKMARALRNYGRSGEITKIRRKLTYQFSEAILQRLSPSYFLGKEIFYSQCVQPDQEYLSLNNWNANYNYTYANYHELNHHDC
Summary of the method: as §1

ELF4 = ELF4 (Homo sapiens, UniProt Q99607 1-663); details: protein: recombinant; tags: N-terminal GST; dsDNA, one strand shown
Summary of the method: as §1

ELK4 = target: T9, ELK4 (Homo sapiens, UniProt P28324-2 1-405); details: protein: recombinant; tags: N-terminal GST; dsDNA, one strand shown
T9 sequence: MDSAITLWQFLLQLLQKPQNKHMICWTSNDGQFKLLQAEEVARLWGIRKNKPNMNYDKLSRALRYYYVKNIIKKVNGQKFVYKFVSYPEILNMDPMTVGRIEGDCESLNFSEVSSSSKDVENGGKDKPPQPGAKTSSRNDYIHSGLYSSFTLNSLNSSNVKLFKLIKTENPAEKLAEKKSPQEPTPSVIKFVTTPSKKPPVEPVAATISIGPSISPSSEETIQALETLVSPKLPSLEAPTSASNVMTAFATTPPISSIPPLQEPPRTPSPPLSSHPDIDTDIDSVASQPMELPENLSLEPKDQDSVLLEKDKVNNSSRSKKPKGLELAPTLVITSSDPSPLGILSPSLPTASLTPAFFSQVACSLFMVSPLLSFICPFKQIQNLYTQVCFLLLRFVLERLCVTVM
Summary of the method: as §1

ETV2 = target: T10, ETV2 (Homo sapiens, UniProt O00321 1-342); details: protein: recombinant; tags: N-terminal GST; dsDNA, one strand shown
T10 sequence: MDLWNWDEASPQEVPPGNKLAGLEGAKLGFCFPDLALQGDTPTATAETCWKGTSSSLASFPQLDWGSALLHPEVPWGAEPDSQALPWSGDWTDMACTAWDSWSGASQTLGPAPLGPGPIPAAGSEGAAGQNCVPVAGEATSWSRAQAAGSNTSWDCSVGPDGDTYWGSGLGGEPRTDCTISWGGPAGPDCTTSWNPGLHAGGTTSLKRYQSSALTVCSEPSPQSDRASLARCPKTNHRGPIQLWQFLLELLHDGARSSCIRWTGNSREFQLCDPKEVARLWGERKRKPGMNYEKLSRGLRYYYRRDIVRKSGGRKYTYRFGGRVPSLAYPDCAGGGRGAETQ
Summary of the method: as §1

ELF3 = target: T11, ELF3 (Homo sapiens, UniProt P78545 1-371); details: protein: recombinant; tags: N-terminal GST; dsDNA, one strand shown
T11 sequence: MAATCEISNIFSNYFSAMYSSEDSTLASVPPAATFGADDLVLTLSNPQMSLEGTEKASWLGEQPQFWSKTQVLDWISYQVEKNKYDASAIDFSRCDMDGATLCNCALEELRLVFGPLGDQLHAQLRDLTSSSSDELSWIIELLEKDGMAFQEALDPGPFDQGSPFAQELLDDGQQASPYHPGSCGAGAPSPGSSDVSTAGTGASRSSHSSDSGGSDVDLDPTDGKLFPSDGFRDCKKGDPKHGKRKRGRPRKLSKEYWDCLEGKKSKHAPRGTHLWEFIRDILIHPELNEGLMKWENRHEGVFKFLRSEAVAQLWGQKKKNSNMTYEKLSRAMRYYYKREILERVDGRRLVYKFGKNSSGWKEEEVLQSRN
Summary of the method: as §1

CRX = CRX (Homo sapiens, UniProt O43186 1-299); details: protein: recombinant; tags: N-terminal GST; dsDNA, one strand shown
Summary of the method: as §1

ETV1 = ETV1 (Homo sapiens, UniProt P50549 1-477); details: protein: recombinant; tags: N-terminal GST; dsDNA, one strand shown
Summary of the method: as §1

ELF4, sequence (Q99607 whole entry): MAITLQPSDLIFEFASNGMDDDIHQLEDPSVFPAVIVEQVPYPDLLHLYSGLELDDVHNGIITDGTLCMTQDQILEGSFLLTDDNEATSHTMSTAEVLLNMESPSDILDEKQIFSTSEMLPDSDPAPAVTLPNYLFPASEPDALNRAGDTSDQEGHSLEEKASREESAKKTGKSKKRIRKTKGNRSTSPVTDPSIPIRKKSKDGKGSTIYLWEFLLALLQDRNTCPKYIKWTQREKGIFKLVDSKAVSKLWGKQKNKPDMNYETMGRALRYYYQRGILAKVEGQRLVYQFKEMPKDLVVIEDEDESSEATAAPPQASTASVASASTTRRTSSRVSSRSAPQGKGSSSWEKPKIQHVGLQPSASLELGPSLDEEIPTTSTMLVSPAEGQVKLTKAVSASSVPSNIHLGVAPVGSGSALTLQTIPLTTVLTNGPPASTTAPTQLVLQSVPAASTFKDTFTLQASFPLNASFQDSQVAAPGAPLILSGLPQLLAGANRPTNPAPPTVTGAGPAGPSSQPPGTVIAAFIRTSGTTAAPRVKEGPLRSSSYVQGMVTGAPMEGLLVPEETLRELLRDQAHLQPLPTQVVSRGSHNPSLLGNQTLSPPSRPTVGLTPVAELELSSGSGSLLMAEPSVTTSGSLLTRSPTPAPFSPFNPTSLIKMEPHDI
CRX, sequence (O43186 whole entry): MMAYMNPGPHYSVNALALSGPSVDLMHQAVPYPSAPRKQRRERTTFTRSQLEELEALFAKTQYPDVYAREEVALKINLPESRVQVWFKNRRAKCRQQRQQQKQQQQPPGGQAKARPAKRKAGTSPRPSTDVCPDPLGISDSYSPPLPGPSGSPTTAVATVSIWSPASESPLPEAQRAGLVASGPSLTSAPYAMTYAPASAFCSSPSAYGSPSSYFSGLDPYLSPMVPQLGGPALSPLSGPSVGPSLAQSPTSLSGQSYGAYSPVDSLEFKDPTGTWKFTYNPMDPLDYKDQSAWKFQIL
HSF1, sequence (Q00613 whole entry): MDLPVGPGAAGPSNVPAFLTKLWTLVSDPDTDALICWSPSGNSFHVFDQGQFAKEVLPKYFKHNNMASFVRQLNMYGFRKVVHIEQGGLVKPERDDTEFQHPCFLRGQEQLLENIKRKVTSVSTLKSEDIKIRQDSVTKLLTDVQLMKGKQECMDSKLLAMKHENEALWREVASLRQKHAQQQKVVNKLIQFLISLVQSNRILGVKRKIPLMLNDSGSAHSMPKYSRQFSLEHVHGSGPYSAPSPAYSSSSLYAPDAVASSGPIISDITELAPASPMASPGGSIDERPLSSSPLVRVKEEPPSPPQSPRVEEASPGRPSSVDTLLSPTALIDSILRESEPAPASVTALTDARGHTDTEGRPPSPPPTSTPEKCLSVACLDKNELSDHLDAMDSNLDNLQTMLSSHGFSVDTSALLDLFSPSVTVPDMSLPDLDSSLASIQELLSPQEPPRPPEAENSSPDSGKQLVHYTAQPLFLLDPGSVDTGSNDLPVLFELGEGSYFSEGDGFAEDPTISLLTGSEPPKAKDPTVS
ETV1, sequence (P50549 whole entry): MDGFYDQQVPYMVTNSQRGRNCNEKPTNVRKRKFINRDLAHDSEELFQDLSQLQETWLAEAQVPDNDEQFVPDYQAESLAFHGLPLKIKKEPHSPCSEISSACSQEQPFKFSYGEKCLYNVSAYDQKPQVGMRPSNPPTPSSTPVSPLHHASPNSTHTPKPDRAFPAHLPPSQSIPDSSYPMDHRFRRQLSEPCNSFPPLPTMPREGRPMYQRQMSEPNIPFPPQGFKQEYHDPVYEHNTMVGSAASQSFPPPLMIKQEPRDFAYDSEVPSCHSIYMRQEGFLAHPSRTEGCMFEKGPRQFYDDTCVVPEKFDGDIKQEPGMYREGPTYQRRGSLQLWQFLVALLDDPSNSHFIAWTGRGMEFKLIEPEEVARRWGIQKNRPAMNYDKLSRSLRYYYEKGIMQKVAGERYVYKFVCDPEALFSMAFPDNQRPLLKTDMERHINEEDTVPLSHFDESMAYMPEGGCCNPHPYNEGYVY
SPIB, sequence (Q01892 whole entry): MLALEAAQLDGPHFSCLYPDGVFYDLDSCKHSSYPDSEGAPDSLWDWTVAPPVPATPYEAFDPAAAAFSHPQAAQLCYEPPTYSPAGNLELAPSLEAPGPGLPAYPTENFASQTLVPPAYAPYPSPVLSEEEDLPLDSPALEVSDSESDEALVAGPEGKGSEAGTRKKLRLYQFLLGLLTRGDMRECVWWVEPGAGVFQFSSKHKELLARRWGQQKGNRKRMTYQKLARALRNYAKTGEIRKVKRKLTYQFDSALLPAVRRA
ETV5, sequence (P41161 whole entry): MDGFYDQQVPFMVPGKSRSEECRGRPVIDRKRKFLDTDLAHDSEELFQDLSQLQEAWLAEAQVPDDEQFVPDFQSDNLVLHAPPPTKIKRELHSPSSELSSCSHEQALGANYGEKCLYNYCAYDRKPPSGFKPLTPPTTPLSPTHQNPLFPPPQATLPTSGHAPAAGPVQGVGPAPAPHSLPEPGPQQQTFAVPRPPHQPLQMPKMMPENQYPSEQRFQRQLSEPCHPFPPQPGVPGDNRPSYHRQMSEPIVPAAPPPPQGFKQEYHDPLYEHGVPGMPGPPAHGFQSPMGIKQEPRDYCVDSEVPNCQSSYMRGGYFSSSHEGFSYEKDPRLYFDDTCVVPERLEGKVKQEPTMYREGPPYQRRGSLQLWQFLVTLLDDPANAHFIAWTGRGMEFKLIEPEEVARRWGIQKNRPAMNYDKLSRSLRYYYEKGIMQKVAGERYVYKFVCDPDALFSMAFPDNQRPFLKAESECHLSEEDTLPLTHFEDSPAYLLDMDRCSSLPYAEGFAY
ELF1, sequence (P32519 whole entry): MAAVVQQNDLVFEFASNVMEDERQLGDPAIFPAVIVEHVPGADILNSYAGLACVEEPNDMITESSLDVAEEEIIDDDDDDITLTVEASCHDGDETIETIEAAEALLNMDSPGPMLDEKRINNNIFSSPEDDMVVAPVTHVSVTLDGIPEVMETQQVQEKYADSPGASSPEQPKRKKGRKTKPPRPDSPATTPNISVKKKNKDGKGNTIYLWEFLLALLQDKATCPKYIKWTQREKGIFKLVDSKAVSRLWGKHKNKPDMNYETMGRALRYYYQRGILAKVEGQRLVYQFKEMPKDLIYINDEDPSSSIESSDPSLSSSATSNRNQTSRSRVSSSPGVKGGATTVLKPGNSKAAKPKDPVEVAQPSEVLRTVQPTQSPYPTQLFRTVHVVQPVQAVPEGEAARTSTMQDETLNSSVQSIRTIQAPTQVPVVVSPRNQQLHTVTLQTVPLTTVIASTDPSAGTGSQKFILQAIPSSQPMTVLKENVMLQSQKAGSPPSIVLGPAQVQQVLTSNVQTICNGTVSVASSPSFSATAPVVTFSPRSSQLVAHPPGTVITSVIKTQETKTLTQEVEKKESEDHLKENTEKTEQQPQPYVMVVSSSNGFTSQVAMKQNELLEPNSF

ATTTAC
binding signal (FLI1): 1.22 fold enrichment (6-mer frequency, TF over GST control) | binding signal (ELK1): 1.29 fold enrichment (6-mer frequency, TF over GST control) | binding signal (GABPA): 1.23 fold enrichment (6-mer frequency, TF over GST control) | binding signal (ERG): 1.27 fold enrichment (6-mer frequency, TF over GST control) | binding signal (ELF1): 1.28 fold enrichment (6-mer frequency, TF over GST control) | binding signal (EHF): 1.33 fold enrichment (6-mer frequency, TF over GST control) | binding signal (SPI1): 1.28 fold enrichment (6-mer frequency, TF over GST control) | binding signal (SPIB): 1.23 fold enrichment (6-mer frequency, TF over GST control) | binding signal (ELK3): 1.21 fold enrichment (6-mer frequency, TF over GST control) | binding signal (FEV): 1.3 fold enrichment (6-mer frequency, TF over GST control) | binding signal (ETV5): 1.33 fold enrichment (6-mer frequency, TF over GST control) | binding signal (HSF1): 1.38 fold enrichment (6-mer frequency, TF over GST control) | binding signal (SPIC): 1.2 fold enrichment (6-mer frequency, TF over GST control) | binding signal (ELF4): 1.33 fold enrichment (6-mer frequency, TF over GST control) | binding signal (ELK4): 1.23 fold enrichment (6-mer frequency, TF over GST control) | binding signal (ETV2): 1.16 fold enrichment (6-mer frequency, TF over GST control) | binding signal (ELF3): 1.27 fold enrichment (6-mer frequency, TF over GST control) | binding signal (CRX): 1.75 fold enrichment (6-mer frequency, TF over GST control) | binding signal (ETV1): 1.22 fold enrichment (6-mer frequency, TF over GST control)
